Bioassay records from PubChem.
PI5P4Ka inh: qHTS for Inhibitors of phosphatidylinositol 5-phosphate 4-kinase (PI5P4K); Phosphatidylinositol 5-phosphate 4-kinase type-2 alpha (Homo sapiens), P48426; hit rate 1.2% among 330,000; PI5P4Kalpha enzyme, ADP-Glo luminescence, 60 min; stronger effect = lower value; AID 652105, 2013; max response, %; active = max response of -50% or lower; inconclusive = between -30% and -50%; inactive = -30% or higher; note: value at the top dose of about 77 µM
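Controls without substrate or without enzyme flank wells where PI5P4Kalpha converts substrate using 5 microM ATP (final). Incubation lasts 60 minutes at room temperature; ADP formed is read by ADP-Glo luminescence.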
PLK1 PBD block: qHTS for Inhibitors of PLK1-PDB (polo-like kinase 1 - polo-box domain): Primary Screen | AID 720504, 2013 | Potency, µM, most hits filed as inhibitors | hit rate 2.8% among 360,000 | Serine/threonine-protein kinase PLK1 (Homo sapiens), P53350 | Plk1 PBD binding of FITC phosphopeptide, fluorescence polarization; note: series mostly up to about 57 µM; nearly all actives have a fitted effect of over 65% in size
G9a block: qHTS Assay for Inhibitors of Histone Lysine Methyltransferase G9a. Histone-lysine N-methyltransferase EHMT2 (Homo sapiens), Q96KQ7. G9a H3K9 monomethylation, AlphaScreen, 2 h. Potency, µM (titrated, usually from 102 µM), usual class: inhibitors. hit rate 8.8% among 350,000; note: nearly all actives have a fitted effect of over 75% in size
Target sequence (Q96KQ7 913-1193 limits assumed): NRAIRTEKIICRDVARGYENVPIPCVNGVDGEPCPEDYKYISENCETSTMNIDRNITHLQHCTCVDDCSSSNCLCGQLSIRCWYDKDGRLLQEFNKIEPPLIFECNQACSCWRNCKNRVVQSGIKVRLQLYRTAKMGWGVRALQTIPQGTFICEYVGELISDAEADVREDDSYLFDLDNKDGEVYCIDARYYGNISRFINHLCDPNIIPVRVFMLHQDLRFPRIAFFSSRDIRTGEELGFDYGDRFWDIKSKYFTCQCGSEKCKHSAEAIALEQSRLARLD
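Step 1: enzyme (final 20 nM) with compound, 15 min RT. Step 2: substrate peptide 500 nM and SAM 20 uM, 2 h RT. Step 3: anti-H3K9me1 antibody and AlphaScreen beads, 10 min, then plate read.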
HP1b chromo inh: HTS for Inhibitors of HP1-beta Chromodomain Interactions with Methylated Histone Tails; Potency, µM (titrated, usually from 114 µM), usual class: inhibitors; AID 540317, 2011; Chromobox protein homolog 1 (Homo sapiens), P83916; hit rate 0.56% among 390,000; AlphaScreen HP1-beta / biotin-H3K9me3 peptide binding; note: nearly all actives have a fitted effect of over 70% in size
Target sequence (P83916 whole entry, looked up): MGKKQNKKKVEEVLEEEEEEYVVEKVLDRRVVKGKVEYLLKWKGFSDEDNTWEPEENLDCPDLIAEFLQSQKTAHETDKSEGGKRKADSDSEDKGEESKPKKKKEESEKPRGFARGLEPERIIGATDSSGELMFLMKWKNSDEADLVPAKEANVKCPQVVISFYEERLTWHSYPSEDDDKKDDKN
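AlphaScreen: HP1-beta (50 nM) preformed 30 min with biotin-H3(1-18)K9me3 peptide (50 nM) in PBS pH 7.4, 0.01% Tween-20. Compound added for 30 min at RT, then streptavidin donor/nickel chelate acceptor beads (10 ug/mL) for 30 min.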
BAZ2B inh: qHTS Assay for Inhibitors of BAZ2B; Bromodomain adjacent to zinc finger domain protein 2B (Homo sapiens), Q9UIF8; AlphaScreen BAZ2B-H3K14Ac peptide displacement; Potency, µM (doses to about 114 µM), usual class: inhibitors; hit rate 4.4% among 360,000; AID 504333, 2011; note: nearly all actives have a fitted effect of over 60% in size
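Compounds, titrated to a top concentration of 110 uM, were incubated 30 min at room temperature with preformed BAZ2B/acetyl-K14 H3 peptide complex (50 nM each). Proximity signal was measured by AlphaScreen after 20 min with beads.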
JMJD2A Tudor: qHTS Assay for Inhibitors of JMJD2A-Tudor Domain | AID 504339, 2011 | AlphaScreen JMJD2A-Tudor / H3K4me3 peptide binding | Potency, µM (highest dose often 114 µM), most hits filed as inhibitors | hit rate 4.4% among 390,000; note: nearly all actives have a fitted effect of over 50% in size
Large screens that a line does not name were inactive. A selection: hits, their analogues and other compounds. The true share with any hit is near 12%. Unless noted, calls come from the whole dose curve; as a rule, active = well fitted curve in the direction sought with a large enough effect; inconclusive = small, poorly fitted or top-dose-only effect, or another doubt; inactive = no such curve, though single readings can be large; an effect the other way counts as inactive or inconclusive.

Cc1cc(N2C(=O)C(O)=C(C(=O)c3ccco3)C2c2cccnc2)no1 (stereo not drawn)	none (no result: PI5P4Ka inh, PLK1 PBD block, HP1b chromo inh, JMJD2A Tudor)
CC1=NN(c2ccccc2)C(=O)/C1=C\c1cc(C)n(C)c1C	G9a block inconclusive, BAZ2B inh inconclusive
CCOC(=O)C1CCCN(C2=NC(=O)/C(=C/c3ccc(OC)cc3OC)S2)C1 (stereo not drawn)	PI5P4Ka inh -79, PLK1 PBD block 19µM, G9a block 25µM
COc1ccc(C(C(=O)Nc2ccc3c(c2)OCCO3)n2c(=O)c(-c3ccco3)nc3ccccc32)cc1 (stereo not drawn)	none (no result: G9a block, HP1b chromo inh, BAZ2B inh, JMJD2A Tudor)
CN=C1NN=C(c2cc(C)n(-c3ccc(Cl)cc3)c2C)CS1	G9a block 32µM, JMJD2A Tudor inconclusive (no result: BAZ2B inh)
O=C(O)Cn1cc(/C=c2/sc3nc4ccccc4n3c2=O)c2ccccc21	PI5P4Ka inh inconclusive, PLK1 PBD block inconclusive, G9a block 50.1µM, HP1b chromo inh inconclusive, BAZ2B inh inconclusive, JMJD2A Tudor 56.2µM
Cc1ccc(-n2ncc3c(Nc4ccc5c(c4)OCCO5)ncnc32)cc1C	none (no result: PI5P4Ka inh, PLK1 PBD block)
CCCCn1c(N)c(N(CC(C)C)C(=O)CSCC(=O)Nc2ccc(OC)cc2)c(=O)[nH]c1=O	none
CCCCNc1n[n+](C)c(-c2cccc(C)c2)s1	G9a block inconclusive (no result: PI5P4Ka inh, PLK1 PBD block, HP1b chromo inh, JMJD2A Tudor)
COc1ccc(/C=C(\C#N)C(=O)Nc2cc(S(=O)(=O)N3CCOCC3)ccc2N2CCCC2)cc1	PLK1 PBD block 6.7µM, G9a block 7.94µM, HP1b chromo inh inconclusive, BAZ2B inh inconclusive, JMJD2A Tudor inconclusive
CC1=CC(C)(C)[N+](C)(C)c2ccc(C)cc21	G9a block 56.2µM, BAZ2B inh inconclusive, JMJD2A Tudor inconclusive
CCCn1c(CCc2ccccc2)n[nH]c1=S	G9a block 40µM, JMJD2A Tudor 4.5µM
N#Cc1ccc(CN2CCCC3(CCN(C(=O)c4ccncc4)CC3)C2)cc1	none (no result: PI5P4Ka inh, PLK1 PBD block, HP1b chromo inh, BAZ2B inh, JMJD2A Tudor)
C#CCSc1nnc(-c2ccc(OC)cc2)o1	PLK1 PBD block inconclusive, G9a block 44.7µM
N#Cc1cccc2c1-c1ccccc1/C2=N/NC(N)=S	G9a block 89µM, BAZ2B inh inconclusive, JMJD2A Tudor inconclusive
CCc1nc(Nc2cc(OC)ccc2OC)c2oc3ccccc3c2n1	G9a block inconclusive
COc1ccc(C2=Nn3c(nnc3-c3ccccc3OC)SC2)c(OC)c1	none (no result: PI5P4Ka inh, PLK1 PBD block, G9a block, HP1b chromo inh, BAZ2B inh)
Cc1nnc(SCC(=O)NC(=O)NC(C)(C)C)n1N	PLK1 PBD block 27µM, G9a block inconclusive, HP1b chromo inh inconclusive, JMJD2A Tudor inconclusive
CCN1C(=O)[C@H]2[C@H]3CN=C(SCc4ccccc4)N3[C@@](Cc3ccccc3)(C(=O)OC)[C@H]2C1=O	JMJD2A Tudor 89µM (no result: G9a block, BAZ2B inh)
CCn1cc(CCC(=O)O)c(C)n1	G9a block 45µM
CCCCCCCC(=O)Nc1ccc(C(=O)N/N=C/c2cccc([N+](=O)[O-])c2)cc1	none
O=C(O)c1ccc(COc2c(F)c(F)cc(F)c2F)cc1	none (no result: PI5P4Ka inh)
O=C(Nc1cccc2c1CCCC2)c1cc(C2CCCCN2C(=O)c2cccs2)on1 (stereo not drawn)	none (no result: G9a block, HP1b chromo inh, BAZ2B inh, JMJD2A Tudor)
O=c1oc2cc(O)ccc2c2ccccc12	G9a block 2µM, BAZ2B inh inconclusive
COn1c(=O)c(-c2cccs2)[n+]([O-])c2ccccc21	PLK1 PBD block 2.1µM
CC(=O)c1cccc(NC(=O)c2oc(=O)c3ccccc3c2-c2ccccc2)c1	none (no result: PI5P4Ka inh, PLK1 PBD block)
O=C(CCn1nc(-c2ccccc2)ccc1=O)NCCCN1CCCCCC1	BAZ2B inh 79.4µM, JMJD2A Tudor inconclusive (no result: G9a block)
COC(=O)[C@@]1(Cc2ccc(F)cc2)[C@H]2c3cc(C(=O)N4CCCC4)n(CC4CC4)c3C[C@H]2CN1C(=O)c1ccccc1	none (no result: G9a block, HP1b chromo inh, BAZ2B inh, JMJD2A Tudor)
CSCC[C@H](NC(=O)OC(C)(C)C)c1nnc(SCC=C(C)C)o1	G9a block 50µM
C=CCc1cc(OC)ccc1OCCN1CC(C)OC(C)C1 (stereo not drawn)	G9a block 7.1µM, HP1b chromo inh inconclusive, BAZ2B inh 28µM, JMJD2A Tudor 5µM
CC1(C)CC(=O)C2=C(C1)OC1=C(C(=O)CC(C)(C)C1)C2c1cc([N+](=O)[O-])cc([N+](=O)[O-])c1O	PLK1 PBD block 17µM, HP1b chromo inh inconclusive
